Assay results published in PubChem BioAssay (NCATS).
Records with an inconclusive call do not appear. The source made the active and inactive calls. Unless noted, calls follow the shape of the dose curve; as a rule, active = well fitted curve in the direction sought with a large enough effect; inconclusive = small, poorly fitted or top-dose-only effect, or another doubt; inactive = no such curve, though single readings can be large; an effect the other way counts as inactive or inconclusive.

Columns and labels:
[1] = AP1 Signaling Pathway (AID 357; active = well fitted curve in either direction with a large enough effect, not every such curve was filed as active; also: % is scaled to controls: 0 for no effect and ±100 for the full control effect); conditions: ME-180 AP-1-bla reporter, EGF-induced, beta-lactamase ratio, 5 h; at 7.69 µM (top of the series) unless noted
Method in brief: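 AP-1-bla ME-180 cells with beta-lactamase reporter under AP-1 response element, stimulated with EC50 EGF; compounds titrated, 5 hours at 37 degrees Celsius. CCF4 read at 460/530 nm ratio; positive and negative modulators judged by AC50.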

[2] = NFAT Signaling Pathway (AID 444; active = well fitted curve in either direction with a large enough effect, not every such curve was filed as active;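 also: carbachol stimulus at about its EC50 of 1 µM final; % is scaled to controls: 0 for no effect and ±100 for the full control effect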); conditions: Jurkat NFAT-bla M1, carbachol, beta-lactamase ratio, 5 h
Method in brief: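 Read-out: CCF4 FRET ratio (460 nm/530 nm) after 1 h RT dye loading, used for %activity and AC50 from titration series. Cells: Jurkat NFAT-β-lactamase/M1 line, treated with compound plus 1 uM carbachol for 5 h, 37 °C.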

[3] = biological target: Mitogen-activated protein kinase 10 (Mus musculus) (UniProt Q61831); assay: JNK3 AlphaScreen Assay (AID 530; active = well fitted curve in either direction with a large enough effect, not every such curve was filed as active;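 also: kinase came from lysate of stimulated human HepG2 cells; signal reports phosphorylation of biotinylated GST-cJun 1-79 at Ser73 with 10 µM ATP; % is scaled to controls: 0 for no effect and ±100 for the full control effect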)
Method in brief: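 Compound titrations were preincubated 15 minutes at room temperature with substrate, antibody and pre-activated JNK3-containing HepG2 lysate. Reactions were started with 10 uM ATP and stopped with EDTA-containing bead buffer for AlphaScreen detection.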

[4] = biological target: 3',5'-cyclic-AMP phosphodiesterase 4B (Homo sapiens) (UniProt Q07343); assay: qHTS Assay for Inhibitors of PDE-IV (AID 607; active = well fitted activation curve with a large enough effect in the main read-out, with a control signal flat, not every such curve was filed as active; also: % of control where 0% means no effect)
Method in brief: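 ACTOne HEK293 cells carry a modified cAMP-gated CNG channel and express endogenous PDE4; plated 1000 cells/well, compounds up to 22.9 uM final. Membrane-potential dye fluorescence (ex 535/em 590) was read; parental cells received 10 uM forskolin + 100 uM RO 20-1724.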

[5] = qHTS Assay for Lipid Storage Modulators (AID 1519; calls by dose curve); conditions: Drosophila S3 cells, BODIPY lipid droplet/cell ratio, laser cytometry, cells loaded with oleic acid
Method in brief: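 Cells seeded at 5,000 per well were treated with compounds over a concentration series and loaded with oleic acid (400 uM, as added). Lipid droplet fluorescence (488 nm excitation, 500-530 nm channel) was read by laser-scanning cytometry and normalized to 20 uM Triacsin C.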

[6] = biological target: Ubiquitin carboxyl-terminal hydrolase 1 (Homo sapiens) (UniProt O94782); assay: Inhibitors of USP1/UAF1: Pilot qHTS (AID 504865);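 also: rhodamine fluorescence freed from ubiquitin-rhodamine substrate followed over time; top concentration of the series differs between compounds; % is scaled to controls: 0 for no effect and ±100 for the full control effect; nearly all actives have a fitted effect of over 35% in size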
Method in brief: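 Kinetic fluorescence assay: 1nM USP1/UAF1, 15 min compound preincubation, then 150nM Ub-Rho; 480/540 nm.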

[7] = Primary qHTS for small molecule stabilizers of the endoplasmic reticulum resident proteome: Secreted ER Calcium Modulated Protein (SERCaMP) assay (AID 1508630); also: % is scaled to controls: 0 for no effect and ±100 for the full control effect
Method in brief: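 GLuc-SERCaMP-expressing SH-SY5Y cells, pretreated 16 h with compound, are challenged with thapsigargin to empty ER calcium stores; after 4 h, coelenterazine is added directly to the medium and luminescence is imaged.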

[8] = biological target: Rap guanine nucleotide exchange factor 3 (Homo sapiens) (UniProt O95398); assay: Confirmatory qHTS for agonist of cAMP-regulated guanine nucleotide exchange factor 3 (EPAC1) (AID 1645881);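 also: EPAC1 catalysed release of BODIPY-GDP from Rap1B seen as fluorescence loss; 100% = effect of cAMP agonist control; nearly all actives have a fitted effect of over 75% in size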
[9] = biological target: Rap guanine nucleotide exchange factor 4 (Homo sapiens) (UniProt Q8WZA2); assay: Confirmatory qHTS for agonist of cAMP-regulated guanine nucleotide exchange factor 4 (EPAC2) (AID 1645884);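 also: nucleotide exchange releases bodipy-GDP from Rap1 and this lowers its fluorescence; % is scaled to controls: 0 for no effect and ±100 for the full control effect; nearly all actives have a fitted effect of over 65% in size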
[10] = biological target: Rap guanine nucleotide exchange factor 4 (Homo sapiens) (UniProt Q8WZA2); assay: Confirmatory qHTS for antagonist of cAMP-regulated guanine nucleotide exchange factor 4 (EPAC2) (AID 1645885); also: nearly all actives have a fitted effect of over 25% in size; also: potency is read from the fitted curve at half-maximal effect
[11] = biological target: Lysosomal acid glucosylceramidase (Homo sapiens) (UniProt P04062); assay: Glucocerebrosidase-p2 (AID 348; in the data active = potency below about 10 µM; also: potency is read from the fitted curve at half-maximal effect); conditions: purified GBA, blue fluorogenic substrate, 40 min
Method in brief: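 Compounds titrated from 0.6 nM upwards against 0.2 nM enzyme in pH 5.9 citric acid/KH2PO4, taurocholate, tween-20; blue fluorogenic substrate 80 uM, 40 min room temperature, stopped and read Ex 365/Em 440 for AC50.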

[12] = biological target: Cytochrome P450 1A2 (Homo sapiens) (UniProt P05177); assay: p450-cyp1a2 (AID 410; calls by dose curve; also: potency is read from the fitted curve at half-maximal effect)
Method in brief: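 Luminescent readout of luciferin formed from Luciferin-ME by human CYP1A2; data normalized against complete inhibition by 57 uM furafylline. Enzyme 20nM, substrate 100uM at Km, 100mM KPO4 buffer, 60 min reaction at room temperature.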

[13] = Stat Signaling Pathway (AID 446; active = well fitted curve in either direction with a large enough effect, not every such curve was filed as active); conditions: ME-180 SIE beta-lactamase reporter, IL-6 stimulated, 5 h; at 7.69 µM (top of the series) unless noted
Method in brief: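 ME-180 SIE-bla cells; overnight plating; cpd + IL-6 40 pM, 5 h, 37 C; LiveBLAzer 2.5 h RT; 460/530 nm emission ratio. Normalized to 300 pM IL-6 and 125 nM JAK inhibitor controls.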

[14] = biological target: Glucocorticoid receptor (Homo sapiens) (UniProt P04150); assay: GR-GFP Redistribution (AID 450;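 active = compounds whose dose series gives a full or clear partial fitted curve of increased nuclear translocation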; also: potency is read from the fitted curve at half-maximal effect); conditions: U2OS GR-GFP nuclear translocation, laser cytometry, 2 h
[15] = biological target: Glucocorticoid receptor (Homo sapiens) (UniProt P04150); assay: GR-EFC Redistribution (AID 451; calls by dose curve; also: potency is read from the fitted curve at half-maximal effect); conditions: CHO-K1 GR-EFC translocation, beta-gal luminescence, 2 h
Method in brief: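 Translocation of GR-ED fusion to nuclear EA restores b-gal, read by luminescence after 1 h room-temperature detection. Engineered CHO-K1 biosensor cells, 1,000/well, exposed 2 h at 37 C to titrations up to 46 uM final.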

[16] = biological target: Dual specificity protein kinase CLK4 (Homo sapiens) (UniProt Q9HAZ1); assay: qHTS Assay for Inhibitors of CDC-like Kinase 4 (Kinase-Glo Assay) (AID 1770); also: % is scaled to controls: 0 for no effect and ±100 for the full control effect; nearly all actives have a fitted effect of over 65% in size
Method in brief: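 Inhibition was judged from remaining ATP, measured by Ultra-Glo luciferase bioluminescence after Clk4 (25 nM) had acted on RS peptide at 1 uM ATP for 4.5 hours, room temperature.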

[17] = biological target: Dual specificity protein kinase CLK4 (Homo sapiens) (UniProt Q9HAZ1); assay: qHTS Assay for Inhibitors of CDC-like Kinase 4 (ADP-Glo Assay) (AID 1771); also: % is scaled to controls: 0 for no effect and ±100 for the full control effect; nearly all actives have a fitted effect of over 70% in size
Method in brief: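 Luminescence from ADP-Glo reports ADP produced by 25 nM Clk4 acting on 100 uM RS repeat peptide with 1 uM ATP over 1 hr at room temperature; residual ATP is depleted before ADP is converted to ATP for detection.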

[18] = biological target: Dual specificity protein kinase CLK4 (Homo sapiens) (UniProt Q9HAZ1); assay: qHTS Assay for Inhibitors of CDC-like Kinase 4 (ADP-FP Assay) (AID 1795);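 also: recombinant human CLK4 phosphorylating RS repeat peptide at 1 µM ATP; % is scaled to controls: 0 for no effect and ±100 for the full control effect; nearly all actives have a fitted effect of over 60% in size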
Method in brief: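 Inhibition of ADP formation by 6.25 nM Clk4 is measured using 1 uM ATP and 100 uM RS repeat peptide over one hour. Produced ADP displaces a fluorescent tracer from antibody, lowering polarization.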

[19] = biological target: Cytochrome P450 3A4 (Homo sapiens) (UniProt P08684); assay: qHTS Assay for Activators of Cytochrome P450 3A4 (AID 885); also: nearly all actives have a fitted effect of over 65% in size
Method in brief: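 20nM CYP3A4 + 25uM Luciferin-PPXE (=KM), 200mM KPO4; cpd 10 min RT; NADPH regen, 60 min RT; stop w/ detection buffer, 20 min; luminescence. Normalized to 57 uM ketoconazole.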

[20] = biological target: Rap guanine nucleotide exchange factor 3 (Homo sapiens) (UniProt O95398); assay: Confirmatory qHTS for antagonist of cAMP-regulated guanine nucleotide exchange factor 3 (EPAC1) (AID 1645880);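 also: plate controls were DMSO only for no effect and full effect of the ATA control for full effect; nearly all actives have a fitted effect of over 55% in size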
Method in brief: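 Nucleotide exchange uses 100 nM EPAC1, 250 nM RAP1B-BODIPY-GDP and 50 uM GDP, with compounds in a concentration-titration series. After 5 min at room temperature, fluorescence (480 nm ex/540 nm em) is read every 5 min for 30 min. Data are normalized to control ATA and DMSO.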

[21] = measured here: cell count channel max response
[22] = measured here: lipid channel max response
[23] = at 7.69 µM (top of the series) unless noted

Dual specificity protein kinase CLK4 (Homo sapiens), sequence (Q9HAZ1 whole entry, looked up): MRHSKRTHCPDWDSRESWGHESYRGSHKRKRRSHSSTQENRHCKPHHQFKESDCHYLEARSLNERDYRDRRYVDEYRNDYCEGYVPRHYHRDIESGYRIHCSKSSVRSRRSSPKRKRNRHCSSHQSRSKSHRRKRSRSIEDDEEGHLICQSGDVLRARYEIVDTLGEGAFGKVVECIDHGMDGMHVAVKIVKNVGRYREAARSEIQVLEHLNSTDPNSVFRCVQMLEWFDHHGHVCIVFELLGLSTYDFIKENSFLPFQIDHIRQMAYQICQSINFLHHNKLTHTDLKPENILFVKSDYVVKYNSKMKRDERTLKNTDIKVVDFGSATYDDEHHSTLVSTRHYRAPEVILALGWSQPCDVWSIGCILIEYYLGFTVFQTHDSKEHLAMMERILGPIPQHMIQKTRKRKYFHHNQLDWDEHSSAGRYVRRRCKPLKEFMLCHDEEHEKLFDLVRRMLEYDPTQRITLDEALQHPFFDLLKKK
Glucocorticoid receptor (Homo sapiens), sequence (P04150 whole entry, looked up, the tested form may be a part): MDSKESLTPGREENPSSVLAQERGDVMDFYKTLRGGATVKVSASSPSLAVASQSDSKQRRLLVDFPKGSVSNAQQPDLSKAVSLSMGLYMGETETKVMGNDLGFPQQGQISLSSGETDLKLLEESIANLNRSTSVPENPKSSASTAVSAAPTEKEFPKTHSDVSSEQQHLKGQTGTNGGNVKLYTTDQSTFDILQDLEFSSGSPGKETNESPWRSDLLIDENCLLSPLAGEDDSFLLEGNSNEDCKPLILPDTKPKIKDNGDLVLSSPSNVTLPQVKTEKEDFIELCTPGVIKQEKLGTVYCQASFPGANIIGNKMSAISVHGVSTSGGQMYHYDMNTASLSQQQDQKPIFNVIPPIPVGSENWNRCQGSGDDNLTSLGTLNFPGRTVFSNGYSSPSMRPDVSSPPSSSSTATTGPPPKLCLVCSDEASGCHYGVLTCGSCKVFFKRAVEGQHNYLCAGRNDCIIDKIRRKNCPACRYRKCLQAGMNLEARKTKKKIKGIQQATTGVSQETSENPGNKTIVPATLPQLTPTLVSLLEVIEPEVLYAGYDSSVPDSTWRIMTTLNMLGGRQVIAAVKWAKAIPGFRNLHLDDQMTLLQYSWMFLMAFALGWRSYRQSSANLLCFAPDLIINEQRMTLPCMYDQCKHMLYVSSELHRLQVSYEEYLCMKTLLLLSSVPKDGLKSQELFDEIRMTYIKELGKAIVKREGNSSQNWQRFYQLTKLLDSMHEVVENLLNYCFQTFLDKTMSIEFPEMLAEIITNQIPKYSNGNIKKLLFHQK
Lysosomal acid glucosylceramidase (Homo sapiens), sequence (P04062 whole entry, looked up): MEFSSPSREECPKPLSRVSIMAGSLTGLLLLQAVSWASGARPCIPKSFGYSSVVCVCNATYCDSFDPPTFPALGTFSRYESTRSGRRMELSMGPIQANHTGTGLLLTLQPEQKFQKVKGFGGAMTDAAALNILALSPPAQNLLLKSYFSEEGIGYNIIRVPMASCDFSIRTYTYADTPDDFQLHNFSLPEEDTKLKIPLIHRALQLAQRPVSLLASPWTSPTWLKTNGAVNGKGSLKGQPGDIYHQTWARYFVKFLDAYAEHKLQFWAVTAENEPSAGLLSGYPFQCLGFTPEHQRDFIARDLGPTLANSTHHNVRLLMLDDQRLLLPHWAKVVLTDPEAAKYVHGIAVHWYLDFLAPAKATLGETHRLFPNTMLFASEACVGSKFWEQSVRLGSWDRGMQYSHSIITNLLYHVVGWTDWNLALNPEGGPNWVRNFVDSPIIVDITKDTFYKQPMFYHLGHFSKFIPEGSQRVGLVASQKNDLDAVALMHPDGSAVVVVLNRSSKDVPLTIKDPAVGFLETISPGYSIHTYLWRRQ
3',5'-cyclic-AMP phosphodiesterase 4B (Homo sapiens), sequence (Q07343 whole entry, looked up): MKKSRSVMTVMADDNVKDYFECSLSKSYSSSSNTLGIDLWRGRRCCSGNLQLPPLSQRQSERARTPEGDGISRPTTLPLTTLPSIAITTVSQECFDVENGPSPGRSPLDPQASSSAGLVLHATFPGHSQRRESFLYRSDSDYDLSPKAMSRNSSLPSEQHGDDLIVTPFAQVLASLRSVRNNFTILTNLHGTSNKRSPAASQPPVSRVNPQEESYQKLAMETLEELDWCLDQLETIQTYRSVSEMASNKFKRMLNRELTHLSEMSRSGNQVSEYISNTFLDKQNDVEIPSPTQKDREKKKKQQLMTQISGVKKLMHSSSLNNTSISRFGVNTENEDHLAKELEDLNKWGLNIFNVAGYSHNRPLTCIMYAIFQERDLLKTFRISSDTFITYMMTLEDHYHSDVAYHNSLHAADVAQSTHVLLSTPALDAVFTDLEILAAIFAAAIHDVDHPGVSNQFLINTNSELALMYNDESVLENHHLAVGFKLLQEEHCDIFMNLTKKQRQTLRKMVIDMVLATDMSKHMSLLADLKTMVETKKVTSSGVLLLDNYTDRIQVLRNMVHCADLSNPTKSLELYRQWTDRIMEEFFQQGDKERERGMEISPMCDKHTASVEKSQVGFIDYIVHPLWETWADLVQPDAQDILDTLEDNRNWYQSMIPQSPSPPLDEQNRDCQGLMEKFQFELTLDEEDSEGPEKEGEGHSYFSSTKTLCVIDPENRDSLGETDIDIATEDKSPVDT
Ubiquitin carboxyl-terminal hydrolase 1 (Homo sapiens), sequence (O94782 whole entry, looked up): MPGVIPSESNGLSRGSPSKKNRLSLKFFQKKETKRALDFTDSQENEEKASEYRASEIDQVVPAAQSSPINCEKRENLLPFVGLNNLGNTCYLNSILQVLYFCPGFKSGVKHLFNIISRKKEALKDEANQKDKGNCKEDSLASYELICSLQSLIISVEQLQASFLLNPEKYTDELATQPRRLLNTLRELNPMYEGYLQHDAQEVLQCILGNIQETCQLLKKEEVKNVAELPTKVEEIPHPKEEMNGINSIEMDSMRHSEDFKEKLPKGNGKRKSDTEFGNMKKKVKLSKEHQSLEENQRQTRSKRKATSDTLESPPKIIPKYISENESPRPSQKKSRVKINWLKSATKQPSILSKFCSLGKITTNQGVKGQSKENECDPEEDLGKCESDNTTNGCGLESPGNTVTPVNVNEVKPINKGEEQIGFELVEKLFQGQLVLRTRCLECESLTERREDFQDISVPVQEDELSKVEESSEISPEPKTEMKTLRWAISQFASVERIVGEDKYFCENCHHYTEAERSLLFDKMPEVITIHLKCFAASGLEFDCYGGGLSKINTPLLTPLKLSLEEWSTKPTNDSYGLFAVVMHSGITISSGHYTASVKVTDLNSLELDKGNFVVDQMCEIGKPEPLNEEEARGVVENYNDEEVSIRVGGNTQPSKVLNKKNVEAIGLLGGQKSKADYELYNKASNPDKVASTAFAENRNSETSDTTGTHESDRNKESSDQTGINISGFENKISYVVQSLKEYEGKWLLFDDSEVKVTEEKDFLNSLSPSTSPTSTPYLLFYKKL
Rap guanine nucleotide exchange factor 4 (Homo sapiens), sequence (Q8WZA2 whole entry, looked up): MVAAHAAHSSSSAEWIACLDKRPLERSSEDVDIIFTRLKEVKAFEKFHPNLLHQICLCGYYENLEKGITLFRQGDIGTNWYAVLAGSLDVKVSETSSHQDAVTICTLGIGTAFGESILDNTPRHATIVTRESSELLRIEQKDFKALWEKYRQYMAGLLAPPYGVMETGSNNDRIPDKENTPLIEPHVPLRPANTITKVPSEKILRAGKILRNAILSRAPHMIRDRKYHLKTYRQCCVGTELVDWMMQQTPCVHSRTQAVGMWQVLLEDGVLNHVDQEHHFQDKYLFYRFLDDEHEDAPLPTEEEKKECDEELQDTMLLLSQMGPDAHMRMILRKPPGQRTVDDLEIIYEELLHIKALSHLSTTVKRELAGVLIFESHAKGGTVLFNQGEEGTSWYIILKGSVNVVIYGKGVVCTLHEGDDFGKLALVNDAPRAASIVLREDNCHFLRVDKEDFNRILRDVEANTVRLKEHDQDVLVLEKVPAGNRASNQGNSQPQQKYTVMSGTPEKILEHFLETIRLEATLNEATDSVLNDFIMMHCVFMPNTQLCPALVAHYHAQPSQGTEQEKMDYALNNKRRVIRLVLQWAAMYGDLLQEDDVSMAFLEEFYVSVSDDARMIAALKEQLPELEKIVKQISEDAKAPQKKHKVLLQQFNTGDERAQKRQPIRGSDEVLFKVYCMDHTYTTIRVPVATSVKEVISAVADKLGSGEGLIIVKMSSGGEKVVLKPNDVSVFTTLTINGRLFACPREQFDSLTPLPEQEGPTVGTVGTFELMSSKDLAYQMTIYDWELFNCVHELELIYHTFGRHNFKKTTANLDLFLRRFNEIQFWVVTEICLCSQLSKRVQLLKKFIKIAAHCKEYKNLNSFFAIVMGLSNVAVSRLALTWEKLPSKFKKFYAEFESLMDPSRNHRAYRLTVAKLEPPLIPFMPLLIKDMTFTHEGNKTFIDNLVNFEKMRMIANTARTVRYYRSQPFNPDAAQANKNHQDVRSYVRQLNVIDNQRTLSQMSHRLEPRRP
Cytochrome P450 1A2 (Homo sapiens), sequence (P05177 whole entry, looked up): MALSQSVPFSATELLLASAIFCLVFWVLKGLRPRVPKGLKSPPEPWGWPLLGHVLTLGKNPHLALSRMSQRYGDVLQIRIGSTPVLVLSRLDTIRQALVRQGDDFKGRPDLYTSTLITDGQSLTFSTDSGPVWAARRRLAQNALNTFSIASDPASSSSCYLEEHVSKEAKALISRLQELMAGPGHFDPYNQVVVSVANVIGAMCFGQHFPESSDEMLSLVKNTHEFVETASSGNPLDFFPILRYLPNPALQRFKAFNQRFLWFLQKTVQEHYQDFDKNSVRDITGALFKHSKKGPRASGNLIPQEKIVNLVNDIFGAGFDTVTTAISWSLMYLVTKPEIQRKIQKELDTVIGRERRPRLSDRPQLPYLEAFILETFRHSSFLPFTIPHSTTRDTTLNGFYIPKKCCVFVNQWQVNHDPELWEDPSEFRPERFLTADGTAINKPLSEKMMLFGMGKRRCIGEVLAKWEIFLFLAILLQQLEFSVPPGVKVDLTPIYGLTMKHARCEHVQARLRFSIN

Oc1ccc(/C=C\c2cc(O)cc(O)c2)cc1
-19.7%: max response [5, 21]
-17.5%: max response [5, 22]
active: Potency [10] 44.1 µM
inactive: activity change, negative = inhibition [1] -2.07% [at 17.2 µM] | activity change, negative = inhibition ([2]; at 17.2 µM (top of the series)) -19.4% | activity change, negative = inhibition ([2]; at 38 µM (top of the series)) -5.74% | outcome [3] | Potency [4] | activity change, negative = inhibition ([5]; at 25.7 µM (top of the series)) 2.61% | Potency [6] | Potency [7] | outcome [8] | outcome [9]

CN(C)c1ncc2nc(-c3ccc(F)cc3)c(=O)n(Cc3cccs3)c2n1
active: Potency [12] 1 µM
26.1%: max response [5, 21]
inactive: Potency [11] > 11.4 µM | activity change, negative = inhibition [1] 14.3% | activity change, negative = inhibition [2, 23] 5.02% | activity, negative = inhibition [13] -1.13% | Potency [14] > 9.22 µM | Potency [15] > 46 µM | activity change, negative = inhibition ([5]; at 57.5 µM (top of the series)) 2.1% | Potency [16] | Potency [17] | Potency [18] | Potency [6] | Potency [7]
28%: max response [5, 22]

Cc1nc2cnc(Oc3ccccc3)nc2n(C)c1=O
14.9%: max response [5, 21]
inactive: Potency [11] > 11.4 µM | activity change, negative = inhibition [1] -8.04% | activity change, negative = inhibition [2, 23] -5.98% | activity, negative = inhibition [13] -10.2% | Potency [14] > 9.22 µM | Potency [15] > 46 µM | outcome [3] | Potency [4] | activity change, negative = inhibition ([5]; at 57.5 µM (top of the series)) 6.1% | Potency [16] | Potency [17] | Potency [18] | Potency [6] | Potency [7]
active: Potency [12] 12.6 µM
19.9%: max response [5, 22]

CN(C)c1ncc2nc(-c3ccc(F)cc3)c(=O)n(C)c2n1
inactive: Potency [11] > 11.4 µM | activity change, negative = inhibition [1] -9.27% | activity change, negative = inhibition [2, 23] 2.27% | activity, negative = inhibition [13] -9.34% | Potency [14] > 9.22 µM | Potency [15] > 46 µM | outcome [3] | Potency [4] | activity change, negative = inhibition ([5]; at 57.5 µM (top of the series)) 8.24% | Potency [16] | Potency [17] | Potency [18] | Potency [6] | Potency [7]
active: Potency [12] 1.58 µM
28.6%: max response [5, 22]
18.3%: max response [5, 21]

CN(C)c1ncc2nc(-c3cccs3)c(=O)n(C[C@H]3CCCO3)c2n1
active: Potency [12] 1.58 µM
14.9%: max response [5, 21]
inactive: Potency [11] > 11.4 µM | activity change, negative = inhibition [1] -15.4% | activity change, negative = inhibition [2, 23] 12.3% | activity, negative = inhibition [13] 1.25% | Potency [14] > 9.22 µM | Potency [15] > 46 µM | outcome [3] | Potency [19] | activity change, negative = inhibition ([5]; at 57.5 µM (top of the series)) 4.26% | Potency [16] | Potency [17] | Potency [18] | Potency [6] | Potency [7] | Potency [20] | Potency [10]
17.7%: max response [5, 22]
